“And” between values parts separate entries of the source, which are not always exact repeats. Identical values can stand only once. Some structures have more than one record in an assay (separate samples or runs), and their calls can disagree. The source made the active and inactive calls. Unless noted, how the calls were made is not given here.

The nature of assay [1]: resazurin metabolic signal in HepG2 cells – cell-based, resazurin fluorescence, 24 h, PK04 Diversity Set, profiling panel (AID 1172). The following applies: HepG2 viability, higher = more signal.
Assay [2] can be described thus: budding yeast growth changes without added modifier – OD600, strain BY4716, 24 h, basal condition, primary screen (AID 1173). The following applies: S. cerevisiae BY4716 growth, OD600, 24 h; higher = more signal, called active from +8 up or from −8 down.
Assay [3] in a line: viability profiling in MM1S myeloma cells – cell-based, resazurin fluorescence, basal, 24 h, PK04 Diversity Set, profiling panel (AID 1174). The following applies: higher = more signal, called active from +8 up or from −8 down. For orientation: Resazurin is reduced to fluorescent resorufin, in cell work by metabolically active cells.
In assay [4] the target is Dihydroorotate dehydrogenase (quinone), mitochondrial (Plasmodium falciparum (isolate 3D7)) (UniProt Q08210). The assay can be described thus: inhibition of P. falciparum DHODH – biochemical, C-terminal His tag, absorbance 600 nm, primary screen (AID 1175).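 Further: recombinant parasite enzyme with a five histidine tag at its C terminus.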 The following applies: PfDHODH enzyme, DCIP absorbance 600 nm; higher = more signal, called active from +8 up or from −8 down.
Sequence of Dihydroorotate dehydrogenase (quinone), mitochondrial (Plasmodium falciparum (isolate 3D7)) (Q08210 whole entry, looked up): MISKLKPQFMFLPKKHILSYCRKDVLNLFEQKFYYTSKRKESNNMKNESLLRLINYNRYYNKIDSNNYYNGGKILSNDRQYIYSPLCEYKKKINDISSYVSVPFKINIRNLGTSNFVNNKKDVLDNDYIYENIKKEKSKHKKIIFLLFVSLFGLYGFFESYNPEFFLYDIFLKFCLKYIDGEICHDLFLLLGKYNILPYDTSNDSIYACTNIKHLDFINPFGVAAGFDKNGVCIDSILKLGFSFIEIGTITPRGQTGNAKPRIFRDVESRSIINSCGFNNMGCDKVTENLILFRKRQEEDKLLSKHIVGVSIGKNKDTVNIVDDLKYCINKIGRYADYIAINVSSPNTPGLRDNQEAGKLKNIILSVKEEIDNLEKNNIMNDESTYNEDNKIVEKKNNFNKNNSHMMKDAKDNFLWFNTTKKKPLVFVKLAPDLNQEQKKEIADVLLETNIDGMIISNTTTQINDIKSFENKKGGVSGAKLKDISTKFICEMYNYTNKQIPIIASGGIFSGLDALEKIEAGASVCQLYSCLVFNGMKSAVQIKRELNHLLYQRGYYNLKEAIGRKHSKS

A short description of assay [5]: inhibition of PAO1 biofilm formation – strain PAO1, LB-PBS medium, absorbance 600 nm, primary screen (AID 1176). Particulars: P. aeruginosa PAO1 growth/biofilm, A600, 12 h; higher = more signal.
The nature of assay [6]: growth modulation of vineyard yeast isolate – strain RM11-1a, OD600, basal, 24 h, primary screen (AID 1177).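 Further: cultures grown under basal conditions with no added stressor.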 The following applies: S. cerevisiae RM11-1a growth, OD600, 24 h; higher = more signal, called active from +8 up or from −8 down.
Assay [7] is described as follows: growth of efflux-deficient E. coli DRC39 – strain DRC39, OD650, 24 h, E. coli filamentation inducers, primary screen (AID 1178).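 Further: growth measured as culture turbidity by optical density at 650 nm.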 Particulars: E. coli DRC39 acrAB, higher = more signal, called active from +8 up or from −8 down.
Assay [8] is described as follows: growth of efflux-deficient E. coli DRC39 – strain DRC39, OD650, 48 h, E. coli filamentation inducers, primary screen (AID 1179).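 Further: screen aims at cell division blockers that make cells filament.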 The following applies: E. coli DRC39 delta-acrAB growth, higher = more signal, called active from +8 up or from −8 down.
Assay [9] is described as follows: viability profiling in RPMI8226 myeloma cells – cell-based, resazurin fluorescence, basal, 24 h, PK04 Diversity Set, profiling panel (AID 1180).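 Further: RPMI8826 multiple myeloma cell line at 5000 cells per well.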 Particulars: higher = more signal.
For assay [10], the target named is E3 ubiquitin-protein ligase XIAP (Homo sapiens) (UniProt P98170). The assay can be described thus: small molecules binding XIAP protein – biophysical, small-molecule microarray, fluorescence 635 nm, primary screen (AID 1181).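 Further: score merges 667 nm emission and signal to noise over triplicate slides.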 Particulars: higher = more signal.
Sequence of E3 ubiquitin-protein ligase XIAP (Homo sapiens) (P98170 whole entry, looked up, the tested form may be a part): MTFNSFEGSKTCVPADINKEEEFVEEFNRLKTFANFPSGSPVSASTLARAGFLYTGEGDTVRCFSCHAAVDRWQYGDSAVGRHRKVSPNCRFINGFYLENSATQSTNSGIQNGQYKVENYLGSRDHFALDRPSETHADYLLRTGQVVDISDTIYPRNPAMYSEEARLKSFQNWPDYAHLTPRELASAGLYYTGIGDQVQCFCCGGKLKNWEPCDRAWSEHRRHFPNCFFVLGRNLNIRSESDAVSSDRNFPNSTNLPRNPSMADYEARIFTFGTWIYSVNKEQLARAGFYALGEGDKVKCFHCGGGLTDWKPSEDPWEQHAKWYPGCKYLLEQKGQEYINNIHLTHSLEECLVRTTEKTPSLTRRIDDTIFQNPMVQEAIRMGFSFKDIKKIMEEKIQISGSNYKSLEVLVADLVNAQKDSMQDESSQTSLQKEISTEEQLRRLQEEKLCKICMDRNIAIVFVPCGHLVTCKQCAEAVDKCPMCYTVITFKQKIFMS
In assay [11] the test system is XIP peptide (Xip251-270) binding. Nature of the assay: XIP fragment 251-270 binding compounds – biochemical, small-molecule microarray, fluorescence 635/667 nm, 0.1 µg/mL protein, primary screen (AID 1182). Particulars: fluorescent protein binding, 635 nm, higher = more signal, called active from +8 up or from −8 down.
For another assay, the system named is XIP peptide (Xip251-270). Nature of the assay: compounds binding XIP fragment 251-270 – biochemical, small-molecule microarray, fluorescence 635/667 nm, 0.5 µg/mL protein, primary screen (AID 1183). Particulars: fluorescence 635 nm, higher = more signal.
The nature of assay [12]: blood-stage malaria parasite viability loss – strain 3D7, DAPI fluorescence, 100 nL, primary screen (AID 1184).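 Further: parasites grown inside human red blood cells in medium with human serum.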 Particulars: P. falciparum 3D7 growth, 3 d, higher = more signal.
Assay [13] deals with Homeobox protein Hox-A13 (Mus musculus) (UniProt Q62424). Nature of the assay: disruptors of Hoxa13 oligonucleotide interaction – biochemical, fluorescence polarization, labeled oligonucleotide, primary screen (AID 1185). Particulars: Hoxa13:DNA binding, 15 min, higher = more signal, called active from +8 up or from −8 down.
Sequence of Homeobox protein Hox-A13 (Mus musculus) (Q62424 whole entry, looked up): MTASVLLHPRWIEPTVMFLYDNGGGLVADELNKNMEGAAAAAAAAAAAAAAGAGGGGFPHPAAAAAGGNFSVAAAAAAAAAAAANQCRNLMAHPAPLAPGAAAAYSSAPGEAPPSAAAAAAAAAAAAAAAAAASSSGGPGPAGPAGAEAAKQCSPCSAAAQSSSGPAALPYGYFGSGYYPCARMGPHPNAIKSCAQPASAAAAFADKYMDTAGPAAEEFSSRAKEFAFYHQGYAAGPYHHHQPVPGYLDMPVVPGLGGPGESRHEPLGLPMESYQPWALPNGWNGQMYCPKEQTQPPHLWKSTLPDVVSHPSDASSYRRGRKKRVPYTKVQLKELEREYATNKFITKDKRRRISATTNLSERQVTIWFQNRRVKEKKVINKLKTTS
Assay [14] can be described thus: blockers of DNA damage checkpoint Chk1 activation – imaging, HeLa, hydroxyurea, phospho-Chk1 antibody, percent positive cells, primary screen (AID 1186). The following applies: hydroxyurea-induced phospho-Chk1 immunofluorescence imaging, higher = more signal.
Assay [15] in a line: blockers of DNA damage checkpoint Chk1 activation – imaging, HeLa, hydroxyurea, phospho-Chk1 nuclear intensity, primary screen (AID 1187). The following applies: hydroxyurea-induced phospho-Chk1 immunofluorescence imaging, higher = more signal.

With `C=CCN(C(=O)C1N(c2c(Cl)cccc2CO)C(=O)C2C(C(=O)O)C3C=CC21O3)c1ccc(OC)cc1` (configuration not stated), the z-score in [1] is -0.48 and 0.737; in assay [2] it was -0.566 (inactive) and -0.241 (inactive); in assay [3], -1.03 (inactive) and 0.874 (inactive); in assay [5], -0.137 (inactive) and -0.428 (inactive); in assay [6] it was 0.344 (inactive) and -1.83 (inactive); in assay [7] it was -0.237 (inactive) and 1.79 (inactive). The z-score in [8] was -0.293 (inactive) and 1.93 (inactive); in assay [9] it was -0.509 and 1.06; in [12] it was -0.927 and 0.408; in assay [13], -1.96 (inactive) and 0.908 (inactive); in assay [14], -0.6 (inactive) and -1.27 (inactive); in assay [15], 0.0631 (inactive) and -0.682 (inactive). In addition, the composite z-score in assay [4] is -0.394 (inactive) and -0.0226 (inactive); in [10], 0.281 and -0.152; in assay [11], -0.241 (inactive) and -0.23 (inactive); with XIP peptide (Xip251-270), 0.74 and 0.312.
Take `C[N+](C)(C)CCCCNC(=O)[C@H]1C[C@H]2C(=O)N[C@@H](CCCC[N+](C)(C)C)C(=O)N2[C@H]1c1cccc(OCCO)c1`: the z-score is -0.114 and -3.58 in assay [1]; 0.315 (inactive) and -0.201 (inactive) in [2]; -1.18 (inactive) and -1.75 (inactive) in [3]; 0.187 (inactive) and 0.23 (inactive) in [5]; 0.152 (inactive) and -0.406 (inactive) in assay [6]; -0.93 (inactive) and -1 (inactive) in assay [7]. Moreover, the z-score in [8] was -1.32 (inactive) and -1.66 (inactive); in [9], -1.16 and -0.819; in assay [12], 0.211 and -0.244; in [13], -1.74 (inactive) and -2.51 (inactive); in assay [14] it was -0.885 (inactive) and -0.42 (inactive); in assay [15], -0.771 (inactive) and -0.16 (inactive). Further, the composite z-score in assay [4] is -27.2 (active) and -30.4 (active); in assay [10] it was 0.0159 and 0.136; in assay [11], 1.64 (inactive) and 0.768 (inactive); in the assay on XIP peptide (Xip251-270) it was 0.921 and 0.684.
For the compound `C=C[C@@H](C)[C@@H](O)c1ccc(OCCO)cc1`, the z-score in [1] is 0.162 and 0.223; in assay [2], -3.96 (inactive) and -2.81 (inactive); in assay [3], -0.435 (inactive) and 0.286 (inactive); in assay [5] it was 0.331 (inactive) and 0.838 (inactive); in assay [6], 0.909 (inactive) and 1.21 (inactive); in assay [7] it was 1.12 (inactive) and 0.982 (inactive). Moreover, the z-score in [8] is 0.795 (inactive) and 1.13 (inactive); in assay [9] it was -0.112 and 0.616; in [12], -0.892 and 0.0904; in assay [13] it was -0.592 (inactive) and -0.123 (inactive); in assay [14], 1.19 (inactive) and -0.153 (inactive); in assay [15] it was 1.48 (inactive) and 0.641 (inactive). In addition, the composite z-score in [4] is 0.0788 (inactive) and -1.03 (inactive); in assay [10], 0.103 and -0.15; in assay [11] it was -0.704 (inactive) and -0.999 (inactive); in the assay with XIP peptide (Xip251-270) it was -0.664 and 0.0227.
With `CC(CO)N1C(=O)[C@@H]2C3C(=O)OCCC=C[C@H]3OC23C=CCN(CCN2CCOCC2)C(=O)[C@@H]13` (some centres not stated), the z-score in assay [1] was -0.437 and 0.303; in assay [2] it was 0.401 (inactive) and 0.191 (inactive); in [3], -1.45 (inactive) and -0.517 (inactive); in [5] it was 0.0405 (inactive) and 0.0809 (inactive); in assay [6], 0.819 (inactive) and -0.631 (inactive); in assay [7], -0.831 (inactive) and -0.259 (inactive). For the same compound, the z-score in assay [8] is -0.839 (inactive) and -0.358 (inactive); in assay [9] it was -1.03 and -0.76; in assay [12] it was -0.195 and 0.513; in assay [13], -6.39 (inactive) and -7.63 (inactive); in [14], 0.079 (inactive) and 0.456 (inactive); in assay [15], -0.204 (inactive) and 0.371 (inactive). Besides, the composite z-score was -1.07 (inactive) and -2.08 (inactive) in [4]; 0.16 and 0.219 in assay [10]; -0.163 (inactive) and 0.286 (inactive) in [11]; -0.0259 and 0.321 in the assay on XIP peptide (Xip251-270).
For the compound `C=CCN(CCCCC)C(=O)C(c1cccs1)N(C(=O)/C=C\C(=O)O)c1ccc(CCO)cc1` (configuration not stated), the z-score in assay [1] was -0.524 and -0.698; in assay [2], -0.238 (inactive) and -0.173 (inactive); in [3] it was -0.585 (inactive) and -0.372 (inactive); in [5], -0.553 (inactive) and -0.621 (inactive); in [6], 0.741 (inactive) and 0.428 (inactive); in [7], 0.191 (inactive) and 0.129 (inactive). Further, the z-score in [8] was 0.712 (inactive) and 0.685 (inactive); in assay [9], -0.359 and -0.583; in [12], 0.653 and 0.454; in assay [13] it was -0.227 (inactive) and 0.0535 (inactive); in assay [14], 0.51 (inactive) and 0.163 (inactive); in assay [15], 0.571 (inactive) and -0.0484 (inactive). Further, the composite z-score in assay [4] is -0.249 (inactive) and -0.533 (inactive); in assay [10] it was -0.346 and -0.138; in assay [11], -0.141 (inactive) and 0.737 (inactive); with XIP peptide (Xip251-270) it was 0.861 and -0.198.
In the case of `C=CC[C@@H](O)c1ccc(O)c(F)c1`, the z-score in assay [1] was -0.0101 and 0.942; in [2], -0.898 (inactive) and -2.97 (inactive); in assay [3], -0.87 (inactive) and 1.56 (inactive); in assay [5], 0.671 (inactive); in [6], 0.912 (inactive) and -1.83 (inactive); in assay [7] it was -0.046 (inactive) and 1.79 (inactive). In addition, the z-score in assay [8] is -0.248 (inactive) and 1.06 (inactive); in assay [9] it was -0.511 and 0.864; in [12], 0.408 and -0.881; in assay [13], -2.13 (inactive) and -0.155 (inactive); in [14] it was -0.0057 (inactive) and -0.138 (inactive); in [15] it was -0.268 (inactive) and -0.321 (inactive). Also, the composite z-score is 0.672 (inactive) and -0.585 (inactive) in assay [4]; -0.0884 and -0.042 in assay [10]; -0.316 (inactive) and -0.555 (inactive) in assay [11]; 0.849 and -1.57 in the assay on XIP peptide (Xip251-270).
Take `CC(C)[Si]1(C(C)C)OCc2cc(CCCc3cc4c(c(CCc5ccccc5)n3)[Si](C(C)C)(C(C)C)OC4)nc(CCc3ccccc3)c21`: the z-score was 0.926 and -0.531 in assay [1]; -15.4 (active) and 0.852 (inactive) in [2]; -0.78 (inactive) and -0.186 (inactive) in [3]; 0.35 (inactive) in assay [5]; -0.656 (inactive) and 0.13 (inactive) in [6]; 1.87 (inactive) and -0.184 (inactive) in assay [7]. The z-score in assay [8] was 1.19 (inactive) and -0.0698 (inactive); in assay [9], 0.583 and -1.16; in assay [12], 0.0742 and 1.55; in assay [13] it was -1.38 (inactive) and -0.138 (inactive); in assay [14], -0.72 (inactive) and 0.618 (inactive); in assay [15] it was -0.625 (inactive) and -0.0158 (inactive). The composite z-score in assay [4] was -0.351 (inactive) and 0.681 (inactive); in [10], -0.0095 and -0.111; in assay [11], -0.189 (inactive) and -0.0317 (inactive); with XIP peptide (Xip251-270), -1.31 and -0.189.
